# Structures can show the parent of a compound that is named as a salt.
# Test system: Saccharomyces cerevisiae BY4741 SeMeCo community
# Test: z-score of subpopulation abundance vs DMSO median, subpopulation auxotrophic for LM; higher = larger share of this subpopulation than in DMSO controls
# Settings: 10 µM; 24 h; SM minimal medium; subpopulation (auxotrophy): LM
# In short: (§1)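 Subpopulation abundance was reported as a z-score against the median of vehicle wells. The Saccharomyces cerevisiae BY4741 community, carrying four plasmids that each restored one auxotrophy and encoded a distinct fluorescent protein, was grown 24 h in minimal SM medium in 384-well plates holding library drugs at 10 µM final. Cells were paraformaldehyde-fixed and imaged by automated confocal microscopy, with single-auxotroph fluorescent strains used for thresholds and autofluorescence correction.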
row,SMILES,z-score of subpopulation abundance
1,Nc1ccc(S(=O)(=O)c2ccc(N)cc2)cc1 [Dapson],0.51
2,CN(C)CC(c1ccc(O)cc1)C1(O)CCCCC1 (stereo not drawn) [Desvenlafaxine],-0.57
3,CN(C)CCC=C1c2ccccc2C(C)(C)c2ccccc21 [Melitracen hydrochloride],-0.58
4,Oc1cccc(O)c1 [Resorcinol],-0.4
5,C#C[C@]1(O)CC[C@H]2[C@@H]3CCC4=CCCC[C@@H]4[C@H]3C(=C)C[C@@]21CC [Desogestrel],-0.94
6,C[C@]1(COc2ccc(N3CCC(Oc4ccc(OC(F)(F)F)cc4)CC3)cc2)Cn2cc([N+](=O)[O-])nc2O1 [Delamanid],0.45
7,NC[C@H]1O[C@H](O[C@H]2[C@H](O)[C@@H](O[C@H]3O[C@H](CO)[C@@H](O)[C@H](N)[C@H]3O)[C@H](N)C[C@@H]2N)[C@H](O)[C@@H](O)[C@@H]1O [Kanamycin sulfate],1.55
8,Cn1nnnc1SCC1=C(C(=O)O)N2C(=O)[C@@H](NC(=O)[C@H](OC=O)c3ccccc3)[C@H]2SC1 [Cefamandole nafate],0.72
9,Cc1c(OCC(F)(F)F)ccnc1C[S@@+]([O-])c1nc2ccccc2[nH]1 [Dexlansoprazole],1.28
10,CCC(=O)O[C@@H]1CC(=O)O[C@H](C)C/C=C/C=C/[C@H](O)[C@H](C)C[C@H](CC=O)[C@H](O[C@@H]2O[C@H](C)[C@@H](O[C@H]3C[C@@](C)(O)[C@@H](OC(=O)CC)[C@H](C)O3)[C@H](N(C)C)[C@H]2O)[C@H]1OC [Midecamycin],0.61
11,CCOc1ccc2nc3cc(N)ccc3c(N)c2c1 [Ethacridine lactate monohydrate],4.18

# Test system: Saccharomyces cerevisiae BY4741 SeMeCo community
# Test: z-score of subpopulation abundance vs DMSO median, subpopulation auxotrophic for HM; higher = larger share of this subpopulation than in DMSO controls
# Settings: 10 µM; 24 h; SM minimal medium; subpopulation (auxotrophy): HM
# In short: as §1
row,SMILES,z-score of subpopulation abundance
1,Nc1ccc(S(=O)(=O)c2ccc(N)cc2)cc1 [Dapson],0.93
2,CN(C)CC(c1ccc(O)cc1)C1(O)CCCCC1 (stereo not drawn) [Desvenlafaxine],-1.06
3,CN(C)CCC=C1c2ccccc2C(C)(C)c2ccccc21 [Melitracen hydrochloride],-0.45
4,Oc1cccc(O)c1 [Resorcinol],-0.29
5,C[C@]1(COc2ccc(N3CCC(Oc4ccc(OC(F)(F)F)cc4)CC3)cc2)Cn2cc([N+](=O)[O-])nc2O1 [Delamanid],0
6,Cc1c(OCC(F)(F)F)ccnc1C[S@@+]([O-])c1nc2ccccc2[nH]1 [Dexlansoprazole],0
7,CCC(=O)O[C@@H]1CC(=O)O[C@H](C)C/C=C/C=C/[C@H](O)[C@H](C)C[C@H](CC=O)[C@H](O[C@@H]2O[C@H](C)[C@@H](O[C@H]3C[C@@](C)(O)[C@@H](OC(=O)CC)[C@H](C)O3)[C@H](N(C)C)[C@H]2O)[C@H]1OC [Midecamycin],1.3
8,CCOc1ccc2nc3cc(N)ccc3c(N)c2c1 [Ethacridine lactate monohydrate],5.32
9,CN1CCN(CC(=O)N2c3ccccc3C(=O)Nc3cccnc32)CC1 [Pirenzepine dihydrochloride],-0.85
10,CC1(C)S[C@@H]2[C@H](NC(=O)Cc3ccccc3)C(=O)N2[C@H]1C(=O)O [Benzathine penicilline],-0.76

# Test system: Saccharomyces cerevisiae BY4741 SeMeCo community
# Test: z-score of subpopulation abundance vs DMSO median, subpopulation auxotrophic for HU; higher = larger share of this subpopulation than in DMSO controls
# Settings: 10 µM; 24 h; SM minimal medium; subpopulation (auxotrophy): HU
# In short: as §1
row,SMILES,z-score of subpopulation abundance
1,Nc1ccc(S(=O)(=O)c2ccc(N)cc2)cc1 [Dapson],0.31
2,CN(C)CC(c1ccc(O)cc1)C1(O)CCCCC1 (stereo not drawn) [Desvenlafaxine],-0.26
3,CN(C)CCC=C1c2ccccc2C(C)(C)c2ccccc21 [Melitracen hydrochloride],-0.73
4,Oc1cccc(O)c1 [Resorcinol],-0.64
5,C#C[C@]1(O)CC[C@H]2[C@@H]3CCC4=CCCC[C@@H]4[C@H]3C(=C)C[C@@]21CC [Desogestrel],-0.11
6,C[C@]1(COc2ccc(N3CCC(Oc4ccc(OC(F)(F)F)cc4)CC3)cc2)Cn2cc([N+](=O)[O-])nc2O1 [Delamanid],-0.43
7,NC[C@H]1O[C@H](O[C@H]2[C@H](O)[C@@H](O[C@H]3O[C@H](CO)[C@@H](O)[C@H](N)[C@H]3O)[C@H](N)C[C@@H]2N)[C@H](O)[C@@H](O)[C@@H]1O [Kanamycin sulfate],-0.5
8,Cn1nnnc1SCC1=C(C(=O)O)N2C(=O)[C@@H](NC(=O)[C@H](OC=O)c3ccccc3)[C@H]2SC1 [Cefamandole nafate],0.51
9,Cc1c(OCC(F)(F)F)ccnc1C[S@@+]([O-])c1nc2ccccc2[nH]1 [Dexlansoprazole],-0.32
10,CCOc1ccc2nc3cc(N)ccc3c(N)c2c1 [Ethacridine lactate monohydrate],-8.09
11,CN1CCN(CC(=O)N2c3ccccc3C(=O)Nc3cccnc32)CC1 [Pirenzepine dihydrochloride],-0.67
12,CC1(C)S[C@@H]2[C@H](NC(=O)Cc3ccccc3)C(=O)N2[C@H]1C(=O)O [Benzathine penicilline],0.01

# Test system: Saccharomyces cerevisiae BY4741 SeMeCo community
# Test: z-score of subpopulation abundance vs DMSO median, subpopulation auxotrophic for UM; higher = larger share of this subpopulation than in DMSO controls
# Settings: 10 µM; 24 h; SM minimal medium; subpopulation (auxotrophy): UM
# In short: as §1
row,SMILES,z-score of subpopulation abundance
1,Nc1ccc(S(=O)(=O)c2ccc(N)cc2)cc1 [Dapson],0.45
2,CN(C)CCC=C1c2ccccc2C(C)(C)c2ccccc21 [Melitracen hydrochloride],-0.21
3,C#C[C@]1(O)CC[C@H]2[C@@H]3CCC4=CCCC[C@@H]4[C@H]3C(=C)C[C@@]21CC [Desogestrel],-1.41
4,C[C@]1(COc2ccc(N3CCC(Oc4ccc(OC(F)(F)F)cc4)CC3)cc2)Cn2cc([N+](=O)[O-])nc2O1 [Delamanid],-0.53
5,NC[C@H]1O[C@H](O[C@H]2[C@H](O)[C@@H](O[C@H]3O[C@H](CO)[C@@H](O)[C@H](N)[C@H]3O)[C@H](N)C[C@@H]2N)[C@H](O)[C@@H](O)[C@@H]1O [Kanamycin sulfate],-0.15
6,Cn1nnnc1SCC1=C(C(=O)O)N2C(=O)[C@@H](NC(=O)[C@H](OC=O)c3ccccc3)[C@H]2SC1 [Cefamandole nafate],2.08
7,Cc1c(OCC(F)(F)F)ccnc1C[S@@+]([O-])c1nc2ccccc2[nH]1 [Dexlansoprazole],-0.91
8,CCOc1ccc2nc3cc(N)ccc3c(N)c2c1 [Ethacridine lactate monohydrate],-9.56
9,CN1CCN(CC(=O)N2c3ccccc3C(=O)Nc3cccnc32)CC1 [Pirenzepine dihydrochloride],-0.76
10,CC1(C)S[C@@H]2[C@H](NC(=O)Cc3ccccc3)C(=O)N2[C@H]1C(=O)O [Benzathine penicilline],-0.06

# From the supplement of paper PMC8975748
